# From ChEMBL document CHEMBL1961873, “Compounds: GSK PKIS; Assays: Nanosyn kinase panel” (2012)
# Key:
# [1] = target: Leukocyte tyrosine kinase receptor (Homo sapiens) (UniProt P29376); conditions: at 1 µM;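 also: each value is the mean inhibition of LTK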
# [2] = target: Tyrosine-protein kinase Lyn (Homo sapiens) (UniProt P07948); conditions: at 0.1 µM
# [3] = target: Tyrosine-protein kinase Lyn (Homo sapiens) (UniProt P07948); conditions: at 1 µM
# [4] = target: Tyrosine-protein kinase Lyn (Homo sapiens) (UniProt P07948); conditions: at 0.1 µM; remark: listed apart in the source
# [5] = target: Tyrosine-protein kinase Lyn (Homo sapiens) (UniProt P07948); conditions: at 1 µM; remark: listed apart in the source
# [6] = target: T1, Tyrosine-protein kinase Mer (Homo sapiens) (UniProt Q12866); conditions: at 0.1 µM
# T1 sequence (whole entry): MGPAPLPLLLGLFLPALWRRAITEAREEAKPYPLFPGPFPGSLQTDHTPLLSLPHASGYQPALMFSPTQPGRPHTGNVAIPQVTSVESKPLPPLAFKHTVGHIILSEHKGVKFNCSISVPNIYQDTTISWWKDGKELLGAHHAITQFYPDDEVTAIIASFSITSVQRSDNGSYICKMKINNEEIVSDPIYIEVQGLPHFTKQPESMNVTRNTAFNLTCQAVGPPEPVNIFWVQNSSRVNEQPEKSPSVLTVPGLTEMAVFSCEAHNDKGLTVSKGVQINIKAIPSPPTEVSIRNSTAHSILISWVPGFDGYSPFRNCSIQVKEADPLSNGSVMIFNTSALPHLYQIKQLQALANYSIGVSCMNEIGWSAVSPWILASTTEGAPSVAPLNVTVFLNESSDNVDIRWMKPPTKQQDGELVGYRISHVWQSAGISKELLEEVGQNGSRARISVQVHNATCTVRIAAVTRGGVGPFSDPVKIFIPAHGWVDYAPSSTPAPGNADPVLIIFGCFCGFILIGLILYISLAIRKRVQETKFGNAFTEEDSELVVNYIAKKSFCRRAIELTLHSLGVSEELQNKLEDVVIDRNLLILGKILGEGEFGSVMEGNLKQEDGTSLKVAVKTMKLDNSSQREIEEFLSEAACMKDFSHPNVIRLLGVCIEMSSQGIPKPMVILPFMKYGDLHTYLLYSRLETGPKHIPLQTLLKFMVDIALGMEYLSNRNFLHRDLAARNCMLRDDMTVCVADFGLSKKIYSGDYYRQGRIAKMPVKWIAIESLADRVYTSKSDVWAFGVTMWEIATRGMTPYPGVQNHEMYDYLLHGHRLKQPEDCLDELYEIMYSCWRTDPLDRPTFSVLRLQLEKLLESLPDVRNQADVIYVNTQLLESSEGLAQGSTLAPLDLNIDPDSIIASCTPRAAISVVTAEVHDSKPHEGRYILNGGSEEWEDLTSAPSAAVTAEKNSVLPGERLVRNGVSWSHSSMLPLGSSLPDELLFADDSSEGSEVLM
# [7] = target: T1, Tyrosine-protein kinase Mer (Homo sapiens); conditions: at 1 µM
# [8] = target: Hepatocyte growth factor receptor (Homo sapiens) (UniProt P08581); conditions: at 0.1 µM
# [9] = target: Hepatocyte growth factor receptor (Homo sapiens) (UniProt P08581); conditions: at 1 µM
# [10] = target: T2, Muscle, skeletal receptor tyrosine-protein kinase (Homo sapiens) (UniProt O15146); conditions: at 0.1 µM
# T2 sequence (whole entry): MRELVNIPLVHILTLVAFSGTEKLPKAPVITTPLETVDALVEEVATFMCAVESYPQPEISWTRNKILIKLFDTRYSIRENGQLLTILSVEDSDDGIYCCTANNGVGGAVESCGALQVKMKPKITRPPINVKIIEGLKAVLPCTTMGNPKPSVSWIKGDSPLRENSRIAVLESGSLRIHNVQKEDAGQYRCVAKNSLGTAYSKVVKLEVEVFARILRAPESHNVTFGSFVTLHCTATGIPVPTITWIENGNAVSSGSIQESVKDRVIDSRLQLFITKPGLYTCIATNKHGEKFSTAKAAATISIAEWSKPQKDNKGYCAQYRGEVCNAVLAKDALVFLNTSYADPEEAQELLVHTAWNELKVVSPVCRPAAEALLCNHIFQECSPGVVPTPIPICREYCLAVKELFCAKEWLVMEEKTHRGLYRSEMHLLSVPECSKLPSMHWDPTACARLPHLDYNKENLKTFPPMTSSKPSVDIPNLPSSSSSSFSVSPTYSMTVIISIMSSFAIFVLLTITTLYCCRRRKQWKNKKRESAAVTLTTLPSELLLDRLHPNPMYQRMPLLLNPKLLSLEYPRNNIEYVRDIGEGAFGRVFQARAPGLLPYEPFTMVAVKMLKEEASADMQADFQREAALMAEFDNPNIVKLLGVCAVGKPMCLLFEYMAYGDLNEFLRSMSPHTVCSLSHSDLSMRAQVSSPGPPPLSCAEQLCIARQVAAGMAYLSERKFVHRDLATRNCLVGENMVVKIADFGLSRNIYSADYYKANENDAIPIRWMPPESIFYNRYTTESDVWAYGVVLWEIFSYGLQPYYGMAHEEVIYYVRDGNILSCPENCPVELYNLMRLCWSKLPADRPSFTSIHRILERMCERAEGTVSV
# [11] = target: T2, Muscle, skeletal receptor tyrosine-protein kinase (Homo sapiens); conditions: at 1 µM
# [12] = target: Platelet-derived growth factor receptor alpha (Homo sapiens) (UniProt P16234); conditions: at 0.1 µM
# Platelet-derived growth factor receptor alpha (Homo sapiens), sequence (P16234 whole entry): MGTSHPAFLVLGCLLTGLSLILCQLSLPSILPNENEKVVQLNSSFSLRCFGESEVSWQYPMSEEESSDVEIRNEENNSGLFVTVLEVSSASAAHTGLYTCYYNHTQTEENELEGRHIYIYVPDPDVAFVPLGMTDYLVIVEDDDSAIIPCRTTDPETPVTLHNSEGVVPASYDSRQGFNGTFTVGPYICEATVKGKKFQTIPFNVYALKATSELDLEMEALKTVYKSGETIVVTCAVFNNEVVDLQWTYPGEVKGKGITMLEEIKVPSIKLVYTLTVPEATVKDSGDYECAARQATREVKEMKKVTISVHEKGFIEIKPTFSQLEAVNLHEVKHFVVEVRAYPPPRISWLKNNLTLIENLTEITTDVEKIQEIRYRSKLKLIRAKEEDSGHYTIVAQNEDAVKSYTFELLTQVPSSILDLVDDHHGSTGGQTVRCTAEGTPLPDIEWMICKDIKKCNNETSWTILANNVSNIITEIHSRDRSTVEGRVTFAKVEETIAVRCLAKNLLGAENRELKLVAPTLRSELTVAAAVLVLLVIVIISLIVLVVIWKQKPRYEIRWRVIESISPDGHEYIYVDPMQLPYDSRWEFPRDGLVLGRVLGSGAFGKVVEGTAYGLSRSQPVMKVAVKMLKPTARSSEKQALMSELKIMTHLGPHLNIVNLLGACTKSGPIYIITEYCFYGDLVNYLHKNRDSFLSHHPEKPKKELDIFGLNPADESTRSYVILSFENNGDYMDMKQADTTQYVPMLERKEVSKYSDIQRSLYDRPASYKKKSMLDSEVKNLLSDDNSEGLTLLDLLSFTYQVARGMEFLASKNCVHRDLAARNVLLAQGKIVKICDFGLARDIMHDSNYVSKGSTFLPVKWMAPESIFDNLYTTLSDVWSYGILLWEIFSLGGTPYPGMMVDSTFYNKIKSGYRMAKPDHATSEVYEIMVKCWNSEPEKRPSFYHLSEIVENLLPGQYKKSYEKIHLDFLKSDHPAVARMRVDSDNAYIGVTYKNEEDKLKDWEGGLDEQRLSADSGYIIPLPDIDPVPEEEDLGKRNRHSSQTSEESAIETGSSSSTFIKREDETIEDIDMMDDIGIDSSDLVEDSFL
# [13] = target: Platelet-derived growth factor receptor alpha (Homo sapiens) (UniProt P16234); conditions: at 1 µM
# [14] = system: Platelet-derived growth factor receptor alpha (Homo sapiens), P16234 [D842V]; conditions: at 0.1 µM
# Platelet-derived growth factor receptor alpha (Homo sapiens), P16234 [D842V], sequence (P16234 whole entry D842V): as the sequence (P16234 whole entry) above, with D842V counted along it
# [15] = system: Platelet-derived growth factor receptor alpha (Homo sapiens), P16234 [D842V]; conditions: at 1 µM
# [16] = system: Platelet-derived growth factor receptor alpha (Homo sapiens), P16234 [T674I]; conditions: at 0.1 µM
# Platelet-derived growth factor receptor alpha (Homo sapiens), P16234 [T674I], sequence (P16234 whole entry T674I): as the sequence (P16234 whole entry) above, with T674I counted along it
# [17] = system: Platelet-derived growth factor receptor alpha (Homo sapiens), P16234 [T674I]; conditions: at 1 µM
# [18] = system: Platelet-derived growth factor receptor alpha (Homo sapiens), P16234 [V561D]; conditions: at 0.1 µM
# [19] = system: Platelet-derived growth factor receptor alpha (Homo sapiens), P16234 [V561D]; conditions: at 1 µM
# [20] = target: Platelet-derived growth factor receptor beta (Homo sapiens) (UniProt P09619); conditions: at 0.1 µM;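 also: reported value is the mean percent inhibition of the kinase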
# Leukocyte tyrosine kinase receptor (Homo sapiens), sequence (P29376 whole entry): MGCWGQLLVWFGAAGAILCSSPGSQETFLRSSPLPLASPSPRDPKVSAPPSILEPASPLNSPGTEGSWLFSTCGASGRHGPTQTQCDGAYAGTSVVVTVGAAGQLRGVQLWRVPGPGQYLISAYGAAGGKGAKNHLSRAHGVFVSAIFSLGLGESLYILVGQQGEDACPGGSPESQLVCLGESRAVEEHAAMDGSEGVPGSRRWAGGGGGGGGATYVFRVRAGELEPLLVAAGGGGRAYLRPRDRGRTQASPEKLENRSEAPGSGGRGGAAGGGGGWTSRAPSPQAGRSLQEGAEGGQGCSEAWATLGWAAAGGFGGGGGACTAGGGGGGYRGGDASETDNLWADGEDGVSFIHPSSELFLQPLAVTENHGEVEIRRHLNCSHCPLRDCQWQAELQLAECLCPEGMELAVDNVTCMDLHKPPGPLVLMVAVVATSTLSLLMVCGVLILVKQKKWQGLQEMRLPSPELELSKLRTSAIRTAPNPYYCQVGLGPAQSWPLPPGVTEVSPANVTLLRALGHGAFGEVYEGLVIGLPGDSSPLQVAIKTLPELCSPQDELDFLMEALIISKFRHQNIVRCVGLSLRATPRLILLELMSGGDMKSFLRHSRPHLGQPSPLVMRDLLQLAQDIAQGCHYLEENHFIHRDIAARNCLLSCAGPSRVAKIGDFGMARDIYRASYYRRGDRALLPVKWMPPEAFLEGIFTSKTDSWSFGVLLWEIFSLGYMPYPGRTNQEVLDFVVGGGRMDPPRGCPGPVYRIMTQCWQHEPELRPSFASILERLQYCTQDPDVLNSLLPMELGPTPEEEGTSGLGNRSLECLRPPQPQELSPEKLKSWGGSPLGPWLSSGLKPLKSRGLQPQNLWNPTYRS
# Tyrosine-protein kinase Lyn (Homo sapiens), sequence (P07948 2-512 limits assumed): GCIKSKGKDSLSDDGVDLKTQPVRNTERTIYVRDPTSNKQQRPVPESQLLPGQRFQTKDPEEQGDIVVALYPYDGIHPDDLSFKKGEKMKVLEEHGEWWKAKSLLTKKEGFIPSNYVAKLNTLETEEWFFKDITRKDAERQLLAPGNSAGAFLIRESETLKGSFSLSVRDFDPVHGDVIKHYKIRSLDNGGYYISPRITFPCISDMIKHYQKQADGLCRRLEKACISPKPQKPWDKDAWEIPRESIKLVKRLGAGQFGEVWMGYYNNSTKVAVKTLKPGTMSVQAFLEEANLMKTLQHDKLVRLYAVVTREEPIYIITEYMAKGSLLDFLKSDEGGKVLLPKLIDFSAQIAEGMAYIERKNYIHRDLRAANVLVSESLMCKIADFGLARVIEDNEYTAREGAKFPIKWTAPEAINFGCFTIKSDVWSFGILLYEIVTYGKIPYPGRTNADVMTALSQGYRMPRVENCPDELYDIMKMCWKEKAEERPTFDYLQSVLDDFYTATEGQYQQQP
SMILES,inhibition [1],inhibition [2],inhibition [3],inhibition [4],inhibition [5],inhibition [6],inhibition [7],inhibition [8],inhibition [9],inhibition [10],inhibition [11],inhibition [12],inhibition [13],inhibition [14],inhibition [15],inhibition [16],inhibition [17],inhibition [18],inhibition [19],inhibition [20]
c1ccc(Cc2nc3ccc(Nc4ncnc5ccccc45)cc3[nH]2)cc1,2.52%,5.18%,10.3%,2.45%,8.65%,0.72%,1.74%,4.71%,7.9%,3.14%,3.78%,8.25%,17%,-0.75%,1%,3.02%,5.74%,3.34%,12.9%,4.81%
C[C@@H](Oc1cc(-n2cnc3ccc(OC[C@@H](O)CO)cc32)sc1C(N)=O)c1ccccc1Cl,3.54%,-0.6%,3.84%,-0.83%,2.72%,5.8%,3.84%,-4.12%,-4.35%,9.09%,51.4%,13.8%,62.4%,4.15%,40.5%,0.37%,51.2%,7.79%,50.1%,7.9%
CN(c1ccc(NC(=O)Nc2ccc(OC(F)(F)F)cc2)cc1)c1ccnc(Nc2cccc(S(N)(=O)=O)c2)n1,6.43%,39.9%,83.2%,37.1%,83.6%,5.5%,49.2%,34.4%,64.9%,8.36%,58.5%,76.3%,86.7%,9.66%,46.4%,46.9%,87.1%,87.2%,96.8%,67.5%
COc1cc2ncn(-c3cc(OCc4ccccc4S(C)(=O)=O)c(C#N)s3)c2cc1OC,7.89%,20.4%,65.6%,15.1%,60.9%,35.4%,77.1%,5.94%,15.6%,13.2%,50.6%,59.9%,81.6%,47.5%,88%,7.95%,36.1%,47.3%,87.8%,45.3%
Cc1nc(-c2ccccc2)n2nc(NCCCN3CCOCC3)ncc12,2.41%,2.4%,2.59%,2.14%,2.72%,4.66%,5.5%,2.77%,0.32%,1.84%,5.56%,3.35%,9.81%,0.64%,6.14%,3%,5.5%,2.27%,3.3%,1.99%
NS(=O)(=O)c1cccc(-c2cc3ccncc3cc2OCc2ccccc2)c1,1.46%,5.16%,6.45%,2.95%,3.74%,4.79%,8.95%,3.75%,4.68%,0.26%,4.58%,13.6%,17.2%,2.28%,4.36%,14.8%,6.72%,2.61%,9.52%,7.66%
Oc1cccc(-c2nc(-c3ccccc3)[nH]c2-c2ccncc2)c1,7.05%,9.9%,31.3%,6.99%,25.4%,1.35%,6.42%,6.73%,11.1%,4.05%,8.69%,8.99%,18.5%,4%,13.2%,5.63%,5.18%,2.42%,9.69%,5.66%
CS(=O)(=O)CCNCc1nc(-c2ccc3ncnc(Nc4ccc(OCc5cccc(C(F)(F)F)c5)cc4)c3c2)cs1,3.87%,2.63%,2.07%,2.44%,1.23%,3.74%,5.41%,4.81%,2.51%,1.29%,5.88%,5.06%,13.7%,-0.28%,1.79%,5.99%,15.7%,4.8%,20.4%,6.68%
CN(C)CCCn1c(-c2nonc2N)nc2cnccc21,2.08%,4.87%,6.51%,3.03%,2.22%,2.17%,1.41%,6.53%,5.18%,-0.43%,4.01%,6.93%,8.22%,2.47%,3.67%,4.13%,7.54%,1.59%,4.37%,5.05%
COc1cc2ncnc(Nc3ccc(C)c(O)c3)c2cc1OC,24.8%,39.7%,83.9%,32.6%,80.8%,2.64%,4.97%,1.61%,9.16%,0.51%,7.42%,85.7%,93.9%,94.2%,98%,6.7%,16.9%,89.4%,97.8%,33.2%
c1ccc(Nc2ncc(-c3ccccc3)o2)cc1,6.52%,5.9%,9.62%,4.91%,7.76%,2.15%,2.41%,3.87%,6.02%,3.65%,4.33%,9.48%,30.3%,3.2%,7.2%,6.18%,36.6%,20%,45.7%,10.8%
